This is a sample that favours compounds with a hit; in the whole collection about 19% have one here.
TDP1 cell CPT – qHTS for Inhibitors of human tyrosyl-DNA phosphodiesterase 1 (TDP1): qHTS in cells in presence of CPT; chicken DT40 Tdp1-/-;hTDP1 cells + 20 nM CPT, ATP luminescence, 48 h; Potency, µM (highest dose often 46.2 µM), for inactives: at the top dose activity change, negative = growth inhibition, hits mostly inhibitors; 420,000 tested, 12% active; AID 686979, 2013; note: potency is the fitted concentration of half-maximal effect; nearly all actives have a fitted effect of over 55% in size
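Cell growth measured by CellTiter-Glo luminescence after a minimum 48 h, 37 C compound exposure with 20 nM CPT in Tdp1-knockout DT40 cells stably expressing hTDP1, seeded 400/well; qHTS titration format.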
HT1080NT lethal – qHTS for induction of synthetic lethality in tumor cells producing 2HG: qHTS for the HT-1080-NT fibrosarcoma cell line | HT-1080-NT fibrosarcoma viability, CellTiter-Glo ATP luminescence, 48 h | Potency, µM (highest dose often 46.1 µM), inactives show top-dose activity, negative = less viability, actives largely listed as cytotoxic | 360,000 tested, 1.6% active;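 note: NT is the 2HG producing partner of a matched IDH1 knockdown line; potency is the fitted concentration of half-maximal effect; 0% = DMSO-treated cells and -100% = media-only wells without cells; nearly all actives have a fitted effect of over 55% in size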
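Viability of the 2HG-overproducing fibrosarcoma line after 48 hours of compound exposure at 37 degrees C was determined by luminescence with CellTiter-Glo, and concentration-effect curves were then fitted and categorized.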
IL1B secr inh – qHTS for Inhibitors of Inflammasome Signaling: IL-1-beta AlphaLISA Primary Screen; activity change, % at 57.5 µM; 360,000 tested, 4.7% active; THP-1 LPS/ATP IL-1B secretion, AlphaLISA, 16 h; active compounds read low; AID 743279, 2014; in the data active = activity change below about -50%; inconclusive = mostly about -30% to -49%
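Secreted IL-1B measured by AlphaLISA bead assay after 16 h compound exposure of THP-1 cells; compounds (final up to 57.5 uM) added 1 h before LPS (250 ng/mL) and ATP (1.25 mM) stimulation; lower signal means less secretion.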
DT40 TDP1 no CPT – qHTS for Inhibitors of human tyrosyl-DNA phosphodiesterase 1 (TDP1): qHTS in cells in absence of CPT | DT40 Tdp1-/- hTDP1 cells, no CPT, ATP luminescence, 48 h | Potency, µM (highest dose often 46.2 µM), inactives show top-dose activity change, negative = growth inhibition, hits mostly inhibitors | 420,000 tested, 15% active | AID 686978, 2013; note: potency is the fitted concentration of half-maximal effect; nearly all actives have a fitted effect of over 55% in size
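Luminescent ATP content (CellTiter-Glo) served as the growth readout. Knockout chicken DT40 cells expressing human TDP1 were exposed to compounds without camptothecin for a minimum 48 hr at 37 °C.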
HT1080 IDH1KD tx – qHTS for induction of synthetic lethality in tumor cells producing 2HG: qHTS for the HT-1080-IDH1KD cell line | 360,000 tested, 2% active | AID 686971, 2013 | Potency, µM (highest dose often 46.1 µM), for inactives: at the highest dose activity, negative = toxicity, actives largely listed as cytotoxic | HT-1080 IDH1 knockdown viability, ATP luminescence, 48 h;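 note: potency is the fitted concentration of half-maximal effect; 0% = DMSO wells and -100% = cell-free medium wells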
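Using the IDH1-knockdown HT-1080 line run in the same batch and compound series as the NT line, viability after 48 h at 37 °C was determined by CellTiter-Glo luminescence and expressed as % activity.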
An asterisk follows results filed as active; ? = inconclusive; / = no result shown; [ ] = dose if it differs, or a comment. Unless noted, calls come from the whole dose curve; as a rule, active = well fitted curve in the direction sought with a large enough effect; inconclusive = small, poorly fitted or top-dose-only effect, or another doubt; inactive = no such curve, though single readings can be large; an effect the other way counts as inactive or inconclusive. Unless noted, % is set by controls: 0 for no effect and ±100 for the full control effect.

SMILES	TDP1 cell CPT	HT1080NT lethal	IL1B secr inh	DT40 TDP1 no CPT	HT1080 IDH1KD tx
Cc1ccc(S(=O)(=O)Oc2ccc(C3C4=C(CCCC4=O)N(CCC(=O)O)C4=C3C(=O)CCC4)cc2Cl)cc1	-6%	0%	9	-21%	-6%
CCCS(=O)(=O)NC(=O)C1(C)CCCN(C(=O)c2cc(OC)ccc2Br)C1 (stereo unspecified)	-4%	10%	38	-2%	1%
Cn1c(=O)c([N+](=O)[O-])c(-n2cnc3ccccc32)c2ccccc21	?	?	-98*	21µM*	?
CN(C)CCn1c2c(c(SCC(=O)N3CCc4ccccc43)nc1=O)CCCC2	-26%	1%	-6	?	0%
COC(=O)CNC(c1ccccc1)c1cc(Br)ccc1NC(=O)c1cc(OC)c(OC)c(OC)c1 (stereo unspecified)	16µM*	/	/	7.3µM*	/
Cc1ccc(Cl)cc1N1CCN(C(=O)c2ccc3nc[nH]c3c2)CC1	?	-21%	?	?	-25%
O=C(Nc1ccc2nc3n(c(=O)c2c1)CCCCC3)c1c(F)ccc([N+](=O)[O-])c1F	2.6µM*	9.2µM*	-102*	2.3µM*	15µM*
COc1ccc(S(=O)(=O)N(C)C)cc1NCC(=O)Nc1ccc(Br)cc1F	13µM*	-5%	?	29µM*	-14%
COc1ccc([N+](=O)[O-])cc1NCc1ccccc1C	-20%	-15%	-16	-27%	?
COc1ccc(-n2nc3c(c2NC(=O)CCCl)CSC3)cc1	?	5%	-4	18µM*	5%
CC(C)Cc1nnc(NC(=O)CCc2c[nH]c3ccccc23)s1	?	-19%	-18	-19%	?
Cc1ccc(-n2[nH]c(C)c(C=Nc3ccc4[nH]c(=O)[nH]c4c3)c2=O)cc1	16µM*	?	-28	16µM*	?
COc1ccc(Br)cc1CNC(=O)CN1C(=O)c2cccnc2Oc2ccc(C)cc21	?	/	/	12µM*	/
CC(C)(C)S(=O)(=O)N1C[C@@H]2CC/C=C\C/C=C\2[C@H]1CCO	13µM*	7%	11	8.2µM*	2%
COc1ccccc1NC(=O)Nc1nc(C(N)CC(C)C)cs1 (stereo unspecified)	2.6µM*	-6%	-57*	0.26µM*	-19%
COc1ccc2[nH]cc(CCNc3ncnc4ccc(-c5ccccc5C#N)cc34)c2c1	?	/	/	18µM*	/
C#CCOCCOCCOCCNc1nc(N2CCOCC2)nc(N2CCN(C(=O)CCCCCCCCCCNC(=O)[C@@H](CCSC)n3cc(CCO)nn3)CC2)n1	?	0%	?	?	1%
CN(C(=O)CSc1nc2ccc(NC(=O)c3ccc(F)cc3)cc2s1)c1ccccc1	16µM*	/	/	15µM*	/
COc1ccc(C(O)c2nc(-c3cccc(O)c3)cs2)cc1 (stereo unspecified)	?	-7%	0	?	0%
Cc1[nH]c2ccccc2c(=O)c1CN1CCCCC1	-13%	0%	0	-11%	-7%
C/C=C1\COC(C(=O)NCc2ccccc2)(C(F)(F)F)C=C1C=C1CCCCC1 (stereo unspecified)	?	-3%	-3	?	-21%
CC(=O)Nc1c2c(nn1-c1ccccc1)CSC2	3%	11%	3	1%	4%
Cc1ccnc(Nc2nc(-c3c(C)nc4sccn34)cs2)c1	?	-5%	-61*	?	-28%
O=C(Nc1nc(-c2ccccc2)cs1)c1ccc(N2CCOCC2)c([N+](=O)[O-])c1	15µM*	?	?	8.2µM*	?
CC1CCCCC1NC(=O)COC(=O)c1ccc(N(C)C)cc1 (stereo unspecified)	?	9%	-15	13µM*	-1%
SMILES	TDP1 cell CPT	HT1080NT lethal	IL1B secr inh	DT40 TDP1 no CPT	HT1080 IDH1KD tx
CCN1CCN(c2nc3c(S(=O)(=O)c4ccc(Br)cc4)nnn3c3ccsc23)CC1	-23%	/	/	?	/
CC(C)(C)C(=O)Cn1ncc(N2CCOCC2)c(Cl)c1=O	-18%	-3%	17	-9%	0%
CSc1ccc(Cn2c(C)c(C(=O)NCc3ccc4c(c3)OCO4)sc2=O)cc1	?	-8%	?	15µM*	-9%
O=C(NCCCN1CCN(c2ccc(F)cc2)CC1)C1CCCN(c2ncnc3c2nc2n3CCCCC2)C1 (stereo unspecified)	?	-7%	?	8.2µM*	-6%
CCCCNC(=O)c1cnc2c(-c3ccc(OCC)c(OCC)c3)c(C)nn2c1-c1ccccc1	?	/	/	-30%	/
C/C=C1\NC(=O)[C@H](C)NC(=O)[C@@H](NC(=O)[C@@H](Cc2ccc(O)cc2)NC(=O)[C@@H](NC(=O)/C(C)=C/C)C(C)C)[C@@H](C)OC(=O)[C@H](CCCCc2ccc(O)cc2)NC(=O)[C@@H](CCC(=O)O)NC1=O	8%	1%	23	0%	13%
COc1ccccc1CNS(=O)(=O)c1cc(C)ccc1OC	-5%	7%	11	-2%	-1%
CCN1/C(=C/c2cc[n+](CCCS(=O)(=O)[O-])c3ccccc23)Sc2ccccc21	24%	2%	-13	0%	0%
Cc1ccc(S(=O)(=O)N(C)CC(=O)Nc2ccccc2)cc1	-13%	2%	-13	-21%	-4%
COc1ccc(N=Nc2c(N)n[nH]c2N)cc1	11%	15%	-53*	-3%	11%
O=C(CSc1nnc(-c2cccs2)n1Cc1ccccc1)NCc1ccc2c(c1)OCO2	23µM*	-2%	-61*	?	-4%
Cc1ccc(N=Nc2ccc3ccccc3c2O)cc1	?	?	-12	?	-14%
O=C(Nc1ccc(S(=O)(=O)N2CCCC2)cc1)c1ccc(CN2CCOCC2)cc1	?	-26%	-22	?	-15%
Cc1cc2nc(-c3ccccc3)c(Cc3cccc(F)c3)n2c(C)c1Br	?	-20%	0	16µM*	-25%
CCCCn1c(=N)n(CC(=O)C(C)(C)C)c2ccccc21	23µM*	-26%	0	?	?
O=C(Nc1cccc(F)c1)N1CCCC2(CCN(C(=O)c3cccc(F)c3)CC2)C1	-2%	/	/	-15%	/
O=C(CSc1c2c(nc3cc(Cl)ccc13)CCCC2)NCc1ccccc1Cl	18µM*	/	/	15µM*	/
O=C(NCc1ccco1)c1ccc(COc2cccc3ccccc23)cc1	-6%	3%	-60*	-16%	-1%
COc1ccc(N(CC(=O)NCc2ccccc2Cl)S(=O)(=O)c2c(C)[nH]c(=O)[nH]c2=O)cc1	-1%	/	/	-13%	/

High-throughput results: PubChem BioAssay, National Center for Advancing Translational Sciences (NCATS)
